PNC inhibitor = inhibitors of perinucleolar compartment assembly. PC3M PTB-GFP, PNC prevalence imaging, 16 h; stronger effect = lower value. activity change (PNC), negative = inhibition, % at 10 µM. actives 3.1% (n = 140,000). AID 2417;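 active = readout at or below -70, meaning at least 70% loss of cells showing the perinucleolar compartment, a nuclear body marking cancer cells; inconclusive = readout between -30 and a set limit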
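Compounds are pinned in duplicate onto adhered PC3M cells stably expressing GFP-tagged PTB and incubated 16 h at 37 C. Cells are then fixed, nuclei stained with Hoechst, and PNC-positive cells counted.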
HPGD block = blocks human HPGD enzyme activity; P15428; purified HPGD, NADH fluorescence kinetic, PGE2 substrate; Potency, µM, usual class: inhibitors; actives 4.3% (n = 150,000); AID 894
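20 nM HPGD preincubated 15 min at room temperature with compound in 50 mM Tris-HCl pH 8, 0.01% Tween 20. Started with 1 mM NAD+ and 30 uM prostaglandin E2; NADH fluorescence (360/450 nm) read 5 times over 30-s intervals, last minus first.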
ALDH1A1 block = inhibitors of human aldehyde dehydrogenase 1A1; P00352; Purified ALDH1A1, NADH fluorescence, propionaldehyde substrate; Potency, µM (top dose mostly 75.3 µM), most hits filed as inhibitors; actives 7.3% (n = 220,000); AID 1030
Target sequence (P00352 whole entry, looked up): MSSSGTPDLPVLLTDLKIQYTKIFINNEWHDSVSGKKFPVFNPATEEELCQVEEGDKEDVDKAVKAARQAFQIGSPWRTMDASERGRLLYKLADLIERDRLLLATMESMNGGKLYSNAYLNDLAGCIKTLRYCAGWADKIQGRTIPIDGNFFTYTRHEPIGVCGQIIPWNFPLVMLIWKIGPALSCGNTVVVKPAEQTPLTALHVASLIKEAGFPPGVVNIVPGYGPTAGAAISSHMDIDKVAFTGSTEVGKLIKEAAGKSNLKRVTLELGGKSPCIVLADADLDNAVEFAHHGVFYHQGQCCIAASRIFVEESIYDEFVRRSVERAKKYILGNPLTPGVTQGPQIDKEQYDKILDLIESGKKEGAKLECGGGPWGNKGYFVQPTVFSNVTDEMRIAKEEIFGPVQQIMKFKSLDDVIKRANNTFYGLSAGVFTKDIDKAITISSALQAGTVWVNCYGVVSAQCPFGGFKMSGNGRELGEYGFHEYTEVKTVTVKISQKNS
Of the large screens only hits and unclear results are named; the others gave an inactive call. Rows were chosen to be rich in hits. Some 11% of all compounds tested hit in one or more screens of this group. Unless noted, calls come from the whole dose curve; as a rule, active = well fitted inhibition curve with a large enough effect (not every such curve was filed as active); inconclusive = small, poorly fitted or top-dose-only effect, or another doubt; inactive = no such curve, though single readings can be large or run the other way.

O=C(/C=C/c1ccccc1Cl)NCc1ccccc1	none
Cc1cccc(C)c1NC(=O)N1CCC(c2nc3ccccc3o2)CC1	none
O=C(O)c1c2c(nc3ccccc13)/C(=C/c1ccc(O)cc1)CCC2	none (no result: PNC inhibitor, HPGD block)
O=C(COc1ccc(Cl)cc1)NCc1nnc(SCC(=O)Nc2ccc(F)cc2F)o1	none (no result: PNC inhibitor, HPGD block)
Cc1ccc(NC(=S)N(CCCN2CCOCC2)Cc2cccnc2)cc1C	none (no result: PNC inhibitor, HPGD block)
NC(=O)C1CCN(C(=O)/C=C/c2ccco2)CC1	ALDH1A1 block inconclusive
CC(C)(C)c1ccc(S(=O)(=O)Nc2ccccn2)cc1	ALDH1A1 block 32µM (no result: PNC inhibitor, HPGD block)
OC[C@@H](O)CN1CCN(c2ccccc2)CC1	none (no result: PNC inhibitor)
O=C(NOC(=O)c1ccccc1)c1ccccc1	ALDH1A1 block 20µM (no result: PNC inhibitor, HPGD block)
Cc1ccc(C)c2[nH]c(=O)c(CN(CCN3CCOCC3)Cc3nnnn3CC3CCCO3)cc12 (stereo not given)	ALDH1A1 block inconclusive
Cc1ccc(CN2C(=O)CCC2C(=O)NCC2CCCO2)cc1 (stereo not given)	PNC inhibitor inconclusive
O=C1CCN(S(=O)(=O)c2ccc(Br)cc2)CCN1	none (no result: PNC inhibitor, HPGD block)
CC1(c2ccc3noc(-c4ccc(Cl)cc4)c3c2)OCCO1	PNC inhibitor inconclusive, ALDH1A1 block inconclusive
COCC(=O)N1CCC2(CCCN(Cc3ccccc3)C2)CC1	none (no result: PNC inhibitor)
CC(C)Cn1c(-c2cc([N+](=O)[O-])ccc2Cl)nc2c1c(=O)[nH]c(=O)n2Cc1ccccc1	ALDH1A1 block inconclusive
Cc1[nH]c2ccc(-c3n[nH]c(=S)n3-c3ccc(Br)cc3)cc2c1C	none (no result: PNC inhibitor, HPGD block)
O=C(N/N=C/c1cccc(F)c1)c1c(O)c2c([nH]c1=O)CCCC2	PNC inhibitor -114
CSc1cccc(NC(=O)/C=C/c2cccc(Cl)c2)c1	ALDH1A1 block inconclusive
O=C(O)CN1CCN(Cc2ccccc2)C1=O	none
CCn1ncc(/C=C/C(=O)c2ccccc2)c1C	HPGD block inconclusive
CC1CN(CCc2ccccc2)c2nc3c(c(=O)[nH]c(=O)n3C)n2C1 (stereo not given)	none
COCCCn1c(CCC(=O)O)ccc1-c1cccs1	HPGD block inconclusive, ALDH1A1 block inconclusive
NC(=O)c1ccccc1NC(=O)CCc1ccccc1	none
Cc1ccc2c(c1)C=CC(C#N)N2C(=O)c1ccccc1 (stereo not given)	PNC inhibitor -88
COc1ccc(C)cc1NC(=O)CNc1ccccc1CN(C)C1CCCCC1	ALDH1A1 block 20µM (no result: PNC inhibitor, HPGD block)
COc1ccc(C(=O)N2CCOCC2)cc1Br	none
O=C(O)CN1CCCC1=Nc1ccccc1	ALDH1A1 block 89µM
O=C(CC12CC3CC(CC(C3)C1)C2)N1CCN(S(=O)(=O)c2cccs2)CC1	PNC inhibitor inconclusive
CC1(C)Cn2c(nc(=O)c3c2NCN(CCc2ccccc2)C3)S1	none (no result: PNC inhibitor, HPGD block)
CCNC(=S)N1CCN(C(c2ccccc2)c2ccccc2)CC1	ALDH1A1 block 3.2µM
COC(=O)c1ccc(/C=N/OCC(=O)NC2CCCCCCC2)cc1	HPGD block 28.2µM
O=C(O)CC/C(=C\c1ccc(N2CCCC2)c([N+](=O)[O-])c1)c1nc2ccccc2s1	ALDH1A1 block 1.26µM (no result: PNC inhibitor, HPGD block)
CC1CCCC(NC(=O)COC(=O)c2cc(S(=O)(=O)N3CCCCC3)ccc2N2CCOCC2)C1C (stereo not given)	ALDH1A1 block 10µM
CCCC(=O)C1C(=O)CC(CC(C)SCC)CC1=O (stereo not given)	none
O=C(/C=C/c1ccc(S(=O)(=O)NCc2ccco2)cc1)N1CCN(c2ccccc2)CC1	none (no result: PNC inhibitor, HPGD block)
O=C(c1ccc(S(=O)(=O)c2ccccc2Cl)c([N+](=O)[O-])c1)N1CCCCCC1	PNC inhibitor -105, HPGD block 25µM, ALDH1A1 block inconclusive
Cc1cc(OCC(=O)c2ccc(Br)cc2)ccc1N1C(=O)CCC1=O	HPGD block 14.1µM, ALDH1A1 block inconclusive
CC(=O)C1=C(C)NC(=O)CC1c1ccc(Br)cc1 (stereo not given)	none (no result: PNC inhibitor, HPGD block)
CCCCOc1ccc(C(=O)NCC2(c3ccc(OC)cc3)CCOCC2)cc1	ALDH1A1 block inconclusive
CC(=O)c1ccc(NC(=O)CSCCO)cc1	none
O=c1c(Cl)c(N2CCNCC2)cnn1C12CC3CC(CC(C3)C1)C2	none (no result: PNC inhibitor, HPGD block)
